# Screens deposited in PubChem by several laboratories.
# A selection: hits, their analogues and other compounds. The true share with any hit is near 32%.
# PostGolgi yeast = growth inhibition of a yeast mutant, post-Golgi transport screen; hit rate 0.9% among 98,000; post-Golgi transport phenotypic cell assay; inhibition, % at 10 µM;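 also: yeast cells grown in 1536-well plates; yeast grown about 18 h at 30C before absorbance read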
# CYP2C9 inh = inhibitors of human CYP2C9; CYP2C9 Supersomes, luciferin-H conversion, luminescence; inhibition, % at 5 µM; P11712; hit rate 20% among 96,000; AID 777;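 active = blocking of liver enzyme CYP2C9 beyond about 50% at 5 µM, limit read from the data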
# Target sequence (P11712 whole entry, looked up): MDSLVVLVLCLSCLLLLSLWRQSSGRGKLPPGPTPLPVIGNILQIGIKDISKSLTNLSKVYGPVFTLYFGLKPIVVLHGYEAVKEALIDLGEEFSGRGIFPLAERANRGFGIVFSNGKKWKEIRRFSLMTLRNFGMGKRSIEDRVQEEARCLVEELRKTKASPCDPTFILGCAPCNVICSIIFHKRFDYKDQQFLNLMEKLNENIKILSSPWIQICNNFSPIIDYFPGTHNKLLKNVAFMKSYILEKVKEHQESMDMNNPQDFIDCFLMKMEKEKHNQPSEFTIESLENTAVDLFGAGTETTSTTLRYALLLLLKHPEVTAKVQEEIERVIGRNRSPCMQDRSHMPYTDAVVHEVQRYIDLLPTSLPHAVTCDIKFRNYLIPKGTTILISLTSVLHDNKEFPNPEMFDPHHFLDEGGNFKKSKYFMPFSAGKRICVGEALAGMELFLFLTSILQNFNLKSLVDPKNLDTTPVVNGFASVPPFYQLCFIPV
# CYP2C9 activ = CYP2C9 (human) activation | hit rate 1.4% among 96,000 | activation factor at 5 µM | P11712 | recombinant CYP2C9, luciferin-H conversion, luminescence; stronger effect = higher value; factor 1 = untreated enzyme, 0 = blocked;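 active = activation factor of 2 or more for CYP2C9 at a 5 µM dose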;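 also: 0 = sulfaphenazole-blocked wells and 1 = vehicle-only wells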
# CYP2C19 act = cytochrome P450 2C19 (human) activation. activation factor at 5 µM. recombinant CYP2C19, luciferin-H EGE luminescence; stronger effect = higher value; 0 = fully inhibited enzyme, 1 = untreated enzyme. P33261. 96,000 tested, under 10 active;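 active = activation factor of at least 2 at 5 µM in the primary screen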;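 also: 0 = wells with 2.5 mM tranylcypromine and 1 = vehicle-only wells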
# PostGolgi ctrl = yeast control strain growth, post-Golgi counter-screen; efflux-deficient yeast background strain, growth absorbance A615, 16 h; AID 738; hit rate 5% among 98,000; inhibition, % at 10 µM
# CYP2C19 inh = blocks human cytochrome P450 2C19 | AID 778 | P33261 | inhibition, % at 5 µM | CYP2C19 Supersomes, luciferin-H EGE luminescence, 30 min | hit rate 21% among 96,000;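 active = CYP2C19 inhibition above a set limit at 5 µM in the primary screen, cut at about 50% in these data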;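 also: plate controls were negative control wells for no effect and 2.5 mM tranylcypromine positive control for full effect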
# An asterisk follows results filed as active; . = no result shown. Rule as the data show it, unless noted: active = inhibition above about 30%; inactive = the rest.
SMILES,PostGolgi yeast,CYP2C9 inh,CYP2C9 activ,CYP2C19 act,PostGolgi ctrl,CYP2C19 inh
CCc1nnc(NC(=O)CSc2ncc(-c3ccccc3)n2CC)s1,-2,72*,0.3,0.2,22,76*
Cc1ccc2nc(C(F)(F)F)c(C#N)c(N)c2c1,-5,2,1,1.1,36*,-8
CC(=O)Nc1ccc(S(=O)(=O)N(Cc2ccco2)CC2CCCO2)cc1 (centres undefined),3,42,0.6,0.3,5,73*
Cn1c(CSc2nc3ccccc3n2C)nc2ccccc21,12,13,0.9,0.2,22,84*
CSc1nnc(Cn2c(=O)sc3ccccc32)n1-c1cccc(Cl)c1,-2,32,0.7,0.9,0,9
Cc1cccc(N2CCN(C(=O)c3ccc(NC(=O)C4CCCO4)cc3)CC2C)c1 (centres undefined),-3,45,0.5,1.1,16,-5
COc1ccccc1C1/C(=C(/O)c2ccc(C)cc2)C(=O)C(=O)N1CC(C)O (centres undefined),-14,9,0.9,1.1,4,-5
COc1cccc(N(CC(=O)N2CCN(C)CC2)S(=O)(=O)c2ccccc2)c1,14,9,0.9,0.9,18,13
CCN(CC)CC(=O)NCC1(c2ccccc2)CCOCC1,15,22,0.8,1,10,-2
Oc1c(N=Nc2ccccn2)ccc2ccccc12,-1,43,0.6,0.7,4,31
CCOC(=O)CN1C(=O)C(O)=C(C(C)=O)C1c1ccc([N+](=O)[O-])cc1 (centres undefined),3,2,1,0.9,0,7
CCOC(=O)C1CCCN(c2nc(C)nc3c2oc2ccccc23)C1 (centres undefined),-3,52*,0.5,0.4,27,58*
O=C(c1cncc(Br)c1)N1CCCc2ccccc21,5,40,0.6,0.4,28,62*
Cc1ccc(S(=O)(=O)c2c(N)n(Cc3ccco3)c3nc4ccccc4nc23)cc1C,-1,65*,0.4,0.5,6,54*
O=C1NCCCc2c1oc1cc(Br)c(O)c(Br)c21,-4,-7,1.1,1,14,1
O=C(Nc1ccccc1C(=O)NCc1ccco1)c1ccco1,-4,71*,0.3,0.6,9,36
COC(=O)C1=C(C)NC(C)=C(C(=O)OC)C1/C=C/c1ccccc1,2,55*,0.4,0.5,20,47
CCOc1ccccc1Nc1nc(N)nc(CSc2nncn2C)n1,19,3,1,1,1,3
O=C(NNC(=O)c1cccc2ccccc12)c1ccco1,3,-44,1.4,1,11,4
CSc1ccc(CNC2CC2)cc1,4,-18,1.2,0.6,-3,35
O=S1(=O)CCN(Cc2ccc(Cl)c(Cl)c2)CC1,10,2,1,0.5,0,54*
COc1ccccc1NC(=O)C(NC(=O)OC(C)(C)C)C(C)OCc1ccccc1 (centres undefined),2,23,0.8,0.8,18,22
Cc1nn(-c2ccccc2)c(Cl)c1C1C(C#N)=C(N)OC2=C1C(=O)CC(C)(C)C2 (centres undefined),-6,69*,0.3,0.6,5,39
O=C(NCC1CC1)c1ccc(Nc2nc3ccc(Br)cc3[nH]2)cc1,-2,69*,0.3,0.7,3,32
CCCOc1ccc(C(=O)NNC(=S)NC(=O)c2cc(-c3ccccc3)nc3ccccc23)cc1,-13,47,0.5,0.8,16,17
SMILES,PostGolgi yeast,CYP2C9 inh,CYP2C9 activ,CYP2C19 act,PostGolgi ctrl,CYP2C19 inh
CC(C)Sc1nnc(Cn2c(=O)sc3ccccc32)n1-c1ccccc1,4,.,.,.,32*,.
CCN(CC)CCN1C(=O)c2ccccc2NC1c1ccc(C)cc1 (centres undefined),1,-27,1.3,1,-1,0
CCCC(=O)NC(c1ccco1)c1c(O)ccc2ccccc12 (centres undefined),-1,90*,0.1,0,6,97*
CCCCN=Cc1sc2ccc(OCC)cc2c1O,-10,-9,1.1,0.1,0,94*
O=C(COC(=O)c1ccccn1)NCCCc1ccccc1,1,16,0.8,0.6,0,38
CC(C)(C)OC(=O)N[C@@H](Cc1ccccc1)c1nnc(S(=O)(=O)Cc2ccccc2)o1,17,44,0.6,0.5,10,46
CCN(CC)S(=O)(=O)c1cccc(NC(=O)C2SC(=Nc3ccc(C)cc3C)C(C(=O)NC(C)COC)=C2N)c1 (centres undefined),-2,83*,0.2,1,6,4
Cc1ccccc1N(C)C(=O)c1coc(=O)c2ccccc12,-6,-14,1.1,0.8,-5,22
CCOc1ccc(C2CC(c3cccc(OC)c3)n3nc(N)nc3N2)cc1 (centres undefined),2,21,0.8,1,19,3
C=CCNC(=S)/N=c1\sccn1C,9,-18,1.2,0.9,10,12
Cc1[nH]nc2c1C(c1ccccc1F)CC(=O)N2 (centres undefined),1,-8,1.1,1,1,0
Cc1[nH]n(C(C)(C)C)c(=O)c1Sc1ccc(Cl)cc1,4,54*,0.5,0.5,18,54*
O=C(Cn1cccc1C(=O)c1ccccc1)NCc1cccs1,5,2,1,0.3,8,73*
CCOC(=O)Cn1c(-c2ccc(Cl)nc2)nc2ccccc21,0,5,0.9,1,11,4
COc1ccccc1NC(=O)Cc1coc2cc(C)ccc12,-15,42,0.6,0.4,11,64*
Cc1ccccc1NC(=O)c1sc2nc3c(c(-c4ccco4)c2c1N)CCCC3,-9,64*,0.4,0.5,2,46
O=S(=O)(c1cccc(C(F)(F)F)c1)N1CCC(O)(c2cccnc2)CC1,-4,-8,1.1,0.1,0,88*
NC(=O)CN1CCOCCN(CC(N)=O)CCOCC1,.,-1,1,1.1,.,-6
O=C(NCc1ccccc1F)C1CCCN(C(=O)NC2CCCCC2)C1 (centres undefined),21,-1,1,1,9,-3
CN1CCN(C(=S)Nc2ccc(Cl)cc2Cl)CC1,-3,11,0.9,0.9,10,9
CN(C(=O)COC(=O)c1ccc2c(c1)OCO2)C1CCS(=O)(=O)C1 (centres undefined),6,-21,1.2,1.1,6,-10
N#Cc1c(SCc2ccccc2)nc(N2CCOCC2)c2c1CCCC2,-11,92*,0.1,0.7,15,35
Cn1c(Cn2c(=O)sc3ccccc32)nnc1SCc1ccccc1F,4,36,0.6,0.5,21,52*
Cc1ccc(NC(=O)C(=O)NC2CCCCC2)cc1,-3,38,0.6,0.8,-8,15
Cc1cc(C)nc(SCCCn2c(=O)[nH]c3ccccc32)n1,1,-39,1.4,0,17,97*
CCOC(=O)c1[nH]c(C)c(C(=O)NC)c1C,2,2,1,0.9,2,12
